From PubChem BioAssay AID2733 (National Center for Advancing Translational Sciences (NCATS), 2010)
Records with an inconclusive call do not appear. Activity calls are given as the source filed them. The call rests on the fitted dose curve; in most records, active means well fitted inhibition curve with a large enough effect; inconclusive means small, poorly fitted or top-dose-only effect; inactive means flat fitted curve, though single readings scatter.

test: High Content Assay for Compounds that inhibit the Assembly of the Perinucleolar Compartment: PC3M Cytotoxicity; settings: PC3M cells, ATPLite luminescence viability, 24 h; series mostly up to 46.1 µM; activity change, negative = cytotoxicity: at the top concentration
From the text: High Content Assay for Compounds that inhibit the Assembly of the Perinucleolar Compartment
NIH Chemical Genomics Center [NCGC]
NIH Molecular Libraries Probe Centers Network [MLPCN]
Assay Submitter (PI): Sui Huang, Northwestern University, Feinberg School of Medicine, Cell and Molecular Biology, Chicago, Illinois.
The perinucleolar compartment (PNC) is a non-membrane-bound nuclear subdomain that is associated with but structurally distinct from the nucleolus. The PNC is a heritable trait, in which the number of PNCs per cell in daughter cells often mimics that of their mother cells. The PNC is heterogeneous in shape, is stable through interphase, disassembles during mitosis, and reassembles in early G1. The PNC is concentrated with newly synthesized RNA polymerase III (pol III) RNAs (MRP RNA, RNAse P H1 RNA, hY RNAs[hY1, 2, 5], Alu RNA, and SRP [7SL] RNA) and RNA binding proteins (nucleolin, PTB, CUG-BP, KSRP, Raver1, Raver2, and Rod).
Extensive in vitro studies have shown that the PNC is unique to tumor cells and preferentially forms in tumor cells derived from solid tissues. Examination of cancer cell lines from various origins and malignant capacities has shown that PNC prevalence correlates with the malignancy of tumors and has the potential to be developed as a pan-cancer prognostic marker.
Although the PNC is associated with a DNA locus and a handful of components have been identified, much remains to be investigated regarding the structure and function of the PNC and its mechanistic link to cancer. We have previously shown that PNC prevalence reduction is a valid strategy to identify compounds that can be used to study the structure and function of the PNC. It is necessary, however, to create a screening platform that is able to test a large number of compounds in an automated fashion. Here we report the development and robustness of an automated whole-cell phenotypic image-based screening assay that is capable of identifying such compounds.
We conducted a followup assay to measure the effect of the lead candidates on cell health by measuring ATP levels (ATPLite). The highly metastatic PC3M-GFP reporter cell line was used in this study.
1. Cells at a density of 75-90% confluency in T175 flasks were harvested using 7 ml TrypLE Express cell dissociation reagent. After dissociation (5 minutes room temperature incubation) 10 ml of complete media was added to the TrypLE/cell suspension. The liquid was transferred to a 50 ml Conical tube and cells were pelleted at 1000 RPM for 5 min. Supernatant was removed and cells were resuspended to a final density of 150-200 cells/ul in complete media.
2. Cells were plated in 5 ul volume (2000 cells/well) into 1536 well White solid bottom plates and allowed to recover and adhere at 37 C in a humidified 5% CO2 incubator for 4 hours.
3. After 4 hour incubation, compound libraries (23 nl of 12.5 uM in columns 5-48) were transferred to the plates in duplicate using a 1536 well pintool. Camptothecin positive control (59 uM final) was added to column 2 and 1:3 dilutions of camptothecin was added to column 3. DMSO negative controls were present in columns 1 and 4.
4. After a 24 hour incubation in the 37 C incubator, all wells were treated with 3 ul of ATPLite reagent using a multidrop combi dispenser (ThermoFisher). Bubbles that formed during dispensing were removed by spinning the plates for 1 minutre at 1500 RPM on a table top centrifuge.
5. Luminescencent signal was detected on a Viewlux CCD based imager (PerkinElmer) with a clear filter and a 30 second integration time.
The PC3M cell line stably expressing the PTB-GFP was provided by Sui Huang of Northwestern University. The media and cell culture reagents were purchased from Invitrogen (Carlsbad, CA), ATPLite came from PerkinElmer.

Compound | Potency | activity change, negative = cytotoxicity
O=C(N/N=C/c1cc2c3c(c1O)CCCN3CCC2)c1ccccc1O | 3.16 µM (active) | –
COc1cccc(CNc2cccc3cccnc23)c1O | – | -0.123% (inactive)
O=C(N/N=C/c1ccccc1O)c1cccc(C(F)(F)F)c1 | 10 µM (active) | –
Cc1c(C#N)c(N)nc2c3c(sc12)NC(=O)CC3c1ccc(F)cc1 (stereo not given) | – | -15.1% (inactive)
O=C(NCc1ccco1)C1CCN(Cc2ccc(F)cc2)CC1 | – | -8.55% (inactive)
Cc1cc(C)c(S(=O)(=O)/N=C2/C=C(Sc3ncn[nH]3)C(=O)c3ccccc32)cc1C | 14.1 µM (active) | –
COc1ccc(CN2CCC(C(=O)NCCc3ccc(OC)c(OC)c3)CC2)c(OC)c1 | – | -5.79% (inactive)
CCOC(=O)NC1(Nc2ccc(C)cc2)Oc2ccccc2O1 | – | -5.34% (inactive)
Cc1ccc(NC(=S)NCCc2ccc(S(N)(=O)=O)cc2)cc1C | – | 14.6% (inactive)
O=C(N/N=C/c1c(O)ccc2ccccc12)c1cccc(C(F)(F)F)c1 | 8.91 µM (active) | –
COC(=O)C1=C(C)N(c2ccc(Br)cc2)C(=O)/C1=C\c1ccco1 | – | -9.56% (inactive)
CCN(CC)c1ccc(N=Cc2ccccc2[N+](=O)[O-])cc1 | – | 11.6% (inactive)
COc1ccc2nc3sc(C(=O)NCCCN4CCc5ccccc5C4)cc3cc2c1 | 31.6 µM (active) | –
Cc1ccc(Cl)cc1N(CC(=O)N1CCCCCC1)S(C)(=O)=O | – | -19% (inactive)
CN(C)c1ccc(N=Nc2ccccc2C(=O)OCC(=O)NC2CCCC2)cc1 | – | -11.2% (inactive)
CC(=O)Nc1cccc(Oc2ncnc3scc(-c4ccc(C)cc4)c23)c1 | – | -9.47% (inactive)
O=S(=O)(Nc1cc(Sc2cccc3cccnc23)c(O)c2ccccc12)c1ccc(F)cc1 | 15.8 µM (active) | –
O=[N+]([O-])c1cc(/C=N/Nc2nc3ccccc3[nH]2)c(O)cc1O | 7.94 µM (active) | –
O=C1C(=O)c2ccc(-c3ccccc3)cc2-c2ccccc21 | 15.8 µM (active) | –
CSc1nc(-c2ccc(C)cc2)nc(C(Cl)Cl)n1 | 31.6 µM (active) | –

Compound | Potency | activity change, negative = cytotoxicity
CC(=O)N(C)C1=C(N2CCOCC2)C(=O)c2ccccc2C1=O | 15.8 µM (active) | –
O=C(N/N=C/c1cc(Cl)ccc1O)C(=O)Nc1ccccc1OC(F)(F)C(F)F | 14.1 µM (active) | –
CN1c2ccccc2C(C)(C)C12CC(c1ccc(Cl)c(S(=O)(=O)N3CCCC3)c1)=NO2 (stereo not given) | 3.98 µM (active) | –
CNC1=C(N(C(C)=O)c2ccc(Br)cc2)C(=O)c2ccccc2C1=O | 8.91 µM (active) | –
CCCNC1=C(N(C(C)=O)c2cccc(F)c2)C(=O)c2ccccc2C1=O | 11.2 µM (active) | –
Nc1cccc(-c2nc3ccc(N)cc3s2)c1 | 25.1 µM (active) | –
COc1cc(C(=O)Oc2ccccc2/C=N/NC(=O)c2ccc(Cl)cc2)cc(OC)c1OC | 11.2 µM (active) | –
Cc1cc(SC(C)C(=O)Nc2ncc(Cl)cc2Cl)nc2ccccc12 (stereo not given) | 11.2 µM (active) | –
O=C1C(Nc2ccccc2)=C/C(=N/S(=O)(=O)c2cccs2)c2ccccc21 | 15.8 µM (active) | –
COc1cc(/C=N/NC(=O)c2ccc(CSc3nc4ccccc4[nH]3)cc2)cc(OC)c1OC | – | -25% (inactive)
Cc1cccc(C)c1Nc1c(-c2ccc(N3CCOCC3)cc2)nc2ncccn12 | – | -2.92% (inactive)
CC(=O)c1ccc(-n2c(SCC(=O)c3c[nH]c4ccccc34)nc3ccccc3c2=O)cc1 | – | -0.271% (inactive)
Cc1cc[n+](C2=C([O-])c3ccccc3C(=O)/C2=N\S(=O)(=O)c2cccs2)cc1C | 25.1 µM (active) | –
Cc1cccc(NC2=C/C(=N/S(=O)(=O)c3cccs3)c3ccccc3C2=O)c1 | 15.8 µM (active) | –
O=C(COC(=O)Cc1ccsc1)NCC1CCCCC1 | – | 1.89% (inactive)
O=C1C(=Cc2cccs2)C(=O)c2ccccc21 | – | -11.4% (inactive)
COc1ccccc1NC1=C(N2CCCCC2)C(=O)c2ccccc2C1=O | 7.94 µM (active) | –
CCOC(=O)CSc1nc2c(sc3ccc([N+](=O)[O-])cc32)c(=O)n1Cc1ccco1 | – | 8.39% (inactive)
C=CCN=c1scc(-c2ccccc2)n1/N=C/c1ccccn1 | 14.1 µM (active) | –
Cc1ccc(NC2=C/C(=N/S(=O)(=O)c3cccs3)c3ccccc3C2=O)cc1 | 14.1 µM (active) | –
